Results published in PubChem BioAssay (NCATS).
Records with an inconclusive call do not appear. Activity calls are given as the source filed them. Unless noted, calls come from the whole dose curve; as a rule, active = well fitted curve in either direction with a large enough effect (not every such curve was filed as active); inconclusive = small, poorly fitted or top-dose-only effect, or another doubt; inactive = flat fitted curve, though single readings scatter.

Tests used:
[1] = target: Lysosomal acid glucosylceramidase (Homo sapiens) (UniProt P04062); test: Glucocerebrosidase-p2 (AID 348; in the data active = potency below about 10 µM; note: potency is the fitted concentration of half-maximal effect); settings: purified GBA, blue fluorogenic substrate, 40 min
In short: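 Compounds titrated from 0.6 nM upwards against 0.2 nM enzyme in pH 5.9 citric acid/KH2PO4, taurocholate, tween-20; blue fluorogenic substrate 80 uM, 40 min room temperature, stopped and read Ex 365/Em 440 for AC50.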

[2] = AP1 Signaling Pathway (AID 357); settings: ME-180 AP-1-bla reporter, EGF-induced, beta-lactamase ratio, 5 h; at 7.69 µM (top of the series) unless noted;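 note: ME-180 reporter cells stimulated with EGF at its EC50 level; % is set by controls: 0 for no effect and ±100 for the full control effect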
In short: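 Read-out was the 460nm/530nm emission ratio (excitation 405nm) after CCF4 loading for 2.5 hours at room temperature. Cells carried an AP-1-driven beta-lactamase reporter, were stimulated with EC50 EGF plus compound for 5 hours, and AC50 values came from titrations.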

[3] = NFAT Signaling Pathway (AID 444); settings: Jurkat NFAT-bla M1, carbachol, beta-lactamase ratio, 5 h; at 7.69 µM (top of the series) unless noted;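 note: carbachol stimulus at about its EC50 of 1 µM final; % is set by controls: 0 for no effect and ±100 for the full control effect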
In short: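 Read-out: CCF4 FRET ratio (460 nm/530 nm) after 1 h RT dye loading, used for %activity and AC50 from titration series. Cells: Jurkat NFAT-β-lactamase/M1 line, treated with compound plus 1 uM carbachol for 5 h, 37 °C.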

[4] = Stat Signaling Pathway (AID 446); settings: ME-180 (cervical carcinoma) SIE beta-lactamase reporter, IL-6 stimulated, 5 h; at 7.69 µM (top of the series) unless noted;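 note: ME-180 cervical cancer cells given 40 pM IL-6 alongside compound; SIE-controlled beta-lactamase reporter measured as 460/530 nm FRET emission ratio; % is set by controls: 0 for no effect and ±100 for the full control effect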
In short: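 IL-6/STAT signaling read in ME-180 cells via an SIE beta-lactamase reporter. Stimulus was 40 pM IL-6 (its AC50) for 5 hrs, so both activation and inhibition register.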

[5] = target: Glucocorticoid receptor (Homo sapiens) (UniProt P04150); test: GR-EFC Redistribution (AID 451; calls by dose curve; note: potency is the fitted concentration of half-maximal effect); settings: CHO-K1 GR-EFC translocation, beta-gal luminescence, 2 h
In short: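 Translocation of GR-ED fusion to nuclear EA restores b-gal, read by luminescence after 1 h room-temperature detection. Engineered CHO-K1 biosensor cells, 1,000/well, exposed 2 h at 37 C to titrations up to 46 uM final.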

[6] = target: Mitogen-activated protein kinase 10 (Mus musculus) (UniProt Q61831); test: JNK3 AlphaScreen Assay (AID 530); settings: JNK3 lysate, c-Jun phosphorylation; series mostly up to 57.1 µM;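 note: kinase came from lysate of stimulated human HepG2 cells; signal reports phosphorylation of biotinylated GST-cJun 1-79 at Ser73 with 10 µM ATP; % is set by controls: 0 for no effect and ±100 for the full control effect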
In short: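 Compound titrations were preincubated 15 minutes at room temperature with substrate, antibody and pre-activated JNK3-containing HepG2 lysate. Reactions were started with 10 uM ATP and stopped with EDTA-containing bead buffer for AlphaScreen detection.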

[7] = target: 3',5'-cyclic-AMP phosphodiesterase 4B (Homo sapiens) (UniProt Q07343); test: qHTS Assay for Inhibitors of PDE-IV (AID 607; active = well fitted activation curve with a large enough effect in the main read-out, with a control signal flat, not every such curve was filed as active; note: % of control where 0% means no effect); settings: HEK293 ACTOne CNG channel cells, membrane potential fluorescence; series mostly up to 22.9 µM
In short: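 Live HEK293 cells with a modified cyclic nucleotide-gated (CNG) channel report intracellular cAMP via membrane-potential dye fluorescence (ex 535/em 590 nm). Endogenous PDE-IV was targeted. Compounds were tested at up to 22.9 uM final; RO 20-1724 100 uM served as control.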

[8] = qHTS Assay for Lipid Storage Modulators (AID 1519; calls by dose curve); settings: Drosophila S3 cells, BODIPY lipid droplet/cell ratio, laser cytometry, cells loaded with oleic acid; for activity change, negative = inhibition: at 57.5 µM (top of the series)
In short: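 Cells seeded at 5,000 per well were treated with compounds over a concentration series and loaded with oleic acid (400 uM, as added). Lipid droplet fluorescence (488 nm excitation, 500-530 nm channel) was read by laser-scanning cytometry and normalized to 20 uM Triacsin C.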

[9] = Primary qHTS for small molecule stabilizers of the endoplasmic reticulum resident proteome: Secreted ER Calcium Modulated Protein (SERCaMP) assay (AID 1508630; active = well fitted curve in the direction sought with a large enough effect; an effect the other way counts as inactive or inconclusive; note: % is set by controls: 0 for no effect and ±100 for the full control effect); settings: SH-SY5Y GLuc-SERCaMP (Gaussia luciferase released on ER calcium loss) secretion, thapsigargin, luminescence; series mostly up to 38.4 µM
In short: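 GLuc-SERCaMP-expressing SH-SY5Y cells, pretreated 16 h with compound, are challenged with thapsigargin to empty ER calcium stores; after 4 h, coelenterazine is added directly to the medium and luminescence is imaged.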

[10] = target: Cytochrome P450 3A4 (Homo sapiens) (UniProt P08684); test: qHTS Assay for Activators of Cytochrome P450 3A4 (AID 885; active = well fitted curve in the direction sought with a large enough effect; an effect the other way counts as inactive or inconclusive; note: nearly all actives have a fitted effect of over 65% in size; note: potency is the fitted concentration of half-maximal effect); settings: recombinant CYP3A4, Luciferin-PPXE luminescence, 60 min; series mostly up to 57.1 µM
In short: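 Quantitative HTS format: compounds preincubated with 20nM human CYP3A4 and Luciferin-PPXE substrate at KM, reaction started by NADPH regeneration, stopped after 60 min, luciferase luminescence read 20 min later.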

[11] = target: Cytochrome P450 2D6 (Homo sapiens) (UniProt P10635); test: qHTS Assay for Inhibitors and Substrates of Cytochrome P450 2D6 (AID 891; active = well fitted curve in the direction sought with a large enough effect; an effect the other way counts as inactive or inconclusive; note: potency is the fitted concentration of half-maximal effect; nearly all actives have a fitted effect of over 60% in size); settings: recombinant CYP2D6, luciferin-ME EGE luminescence; series mostly up to 57.1 µM
In short: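 Human CYP2D6 (5 nM) with 30 uM Luciferin-ME EGE (at Km) in 100 mM KPO4, compound preincubated 10 min, then NADPH regeneration system for 60 min at room temperature. Luciferin read by luminescence; normalized to 1.43 uM quinidine.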

[12] = measured here: cell count channel max response
[13] = measured here: lipid channel max response

Sequence of Lysosomal acid glucosylceramidase (Homo sapiens) (P04062 whole entry, looked up): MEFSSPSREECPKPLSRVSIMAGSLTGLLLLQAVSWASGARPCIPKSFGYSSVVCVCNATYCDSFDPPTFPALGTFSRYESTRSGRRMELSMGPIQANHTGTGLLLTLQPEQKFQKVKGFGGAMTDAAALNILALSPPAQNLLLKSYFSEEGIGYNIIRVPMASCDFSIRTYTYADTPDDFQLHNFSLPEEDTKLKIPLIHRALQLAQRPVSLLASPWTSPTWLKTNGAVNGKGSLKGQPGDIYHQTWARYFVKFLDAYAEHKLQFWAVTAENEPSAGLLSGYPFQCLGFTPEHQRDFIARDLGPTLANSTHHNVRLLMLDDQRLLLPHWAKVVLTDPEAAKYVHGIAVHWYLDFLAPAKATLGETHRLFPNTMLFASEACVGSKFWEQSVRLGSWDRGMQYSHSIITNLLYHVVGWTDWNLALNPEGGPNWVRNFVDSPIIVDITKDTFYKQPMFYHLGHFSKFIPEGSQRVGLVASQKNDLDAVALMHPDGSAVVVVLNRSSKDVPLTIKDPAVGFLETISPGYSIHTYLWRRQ
Sequence of Cytochrome P450 3A4 (Homo sapiens) (P08684 whole entry, looked up): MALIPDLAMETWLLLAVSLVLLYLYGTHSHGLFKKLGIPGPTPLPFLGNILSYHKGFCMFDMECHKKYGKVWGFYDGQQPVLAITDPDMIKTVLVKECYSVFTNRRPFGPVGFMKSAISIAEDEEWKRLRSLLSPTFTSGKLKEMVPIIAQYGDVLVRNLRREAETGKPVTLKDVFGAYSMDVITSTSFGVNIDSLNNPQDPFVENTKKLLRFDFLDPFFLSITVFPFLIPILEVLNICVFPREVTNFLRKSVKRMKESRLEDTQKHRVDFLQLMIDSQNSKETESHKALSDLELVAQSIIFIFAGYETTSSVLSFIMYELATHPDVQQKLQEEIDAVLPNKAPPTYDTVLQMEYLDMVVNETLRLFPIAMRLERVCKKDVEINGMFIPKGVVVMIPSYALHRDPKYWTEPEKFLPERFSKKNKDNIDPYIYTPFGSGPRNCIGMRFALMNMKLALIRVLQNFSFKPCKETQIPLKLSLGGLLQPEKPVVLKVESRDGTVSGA
Sequence of Glucocorticoid receptor (Homo sapiens) (P04150 whole entry, looked up, the tested form may be a part): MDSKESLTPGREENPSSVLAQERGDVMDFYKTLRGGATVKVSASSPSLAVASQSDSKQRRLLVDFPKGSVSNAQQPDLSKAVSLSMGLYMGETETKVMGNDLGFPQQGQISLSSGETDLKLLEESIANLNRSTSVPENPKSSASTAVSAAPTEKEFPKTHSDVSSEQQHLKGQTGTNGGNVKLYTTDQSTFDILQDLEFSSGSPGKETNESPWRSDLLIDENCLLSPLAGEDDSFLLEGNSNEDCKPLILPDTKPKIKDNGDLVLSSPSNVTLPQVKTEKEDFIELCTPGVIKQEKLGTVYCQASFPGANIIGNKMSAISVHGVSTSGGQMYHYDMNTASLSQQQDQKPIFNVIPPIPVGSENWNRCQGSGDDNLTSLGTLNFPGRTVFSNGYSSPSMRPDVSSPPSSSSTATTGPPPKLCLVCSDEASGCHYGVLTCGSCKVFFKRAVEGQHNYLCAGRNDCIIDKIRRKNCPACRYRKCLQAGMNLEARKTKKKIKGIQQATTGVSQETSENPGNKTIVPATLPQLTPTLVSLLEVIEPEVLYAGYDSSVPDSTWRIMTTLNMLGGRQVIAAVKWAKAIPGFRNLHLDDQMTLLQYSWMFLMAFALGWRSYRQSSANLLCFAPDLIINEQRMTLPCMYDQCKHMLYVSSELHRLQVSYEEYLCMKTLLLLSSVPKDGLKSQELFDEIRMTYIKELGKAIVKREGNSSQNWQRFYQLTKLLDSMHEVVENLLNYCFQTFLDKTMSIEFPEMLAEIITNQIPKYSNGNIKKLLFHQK
Sequence of 3',5'-cyclic-AMP phosphodiesterase 4B (Homo sapiens) (Q07343 whole entry, looked up): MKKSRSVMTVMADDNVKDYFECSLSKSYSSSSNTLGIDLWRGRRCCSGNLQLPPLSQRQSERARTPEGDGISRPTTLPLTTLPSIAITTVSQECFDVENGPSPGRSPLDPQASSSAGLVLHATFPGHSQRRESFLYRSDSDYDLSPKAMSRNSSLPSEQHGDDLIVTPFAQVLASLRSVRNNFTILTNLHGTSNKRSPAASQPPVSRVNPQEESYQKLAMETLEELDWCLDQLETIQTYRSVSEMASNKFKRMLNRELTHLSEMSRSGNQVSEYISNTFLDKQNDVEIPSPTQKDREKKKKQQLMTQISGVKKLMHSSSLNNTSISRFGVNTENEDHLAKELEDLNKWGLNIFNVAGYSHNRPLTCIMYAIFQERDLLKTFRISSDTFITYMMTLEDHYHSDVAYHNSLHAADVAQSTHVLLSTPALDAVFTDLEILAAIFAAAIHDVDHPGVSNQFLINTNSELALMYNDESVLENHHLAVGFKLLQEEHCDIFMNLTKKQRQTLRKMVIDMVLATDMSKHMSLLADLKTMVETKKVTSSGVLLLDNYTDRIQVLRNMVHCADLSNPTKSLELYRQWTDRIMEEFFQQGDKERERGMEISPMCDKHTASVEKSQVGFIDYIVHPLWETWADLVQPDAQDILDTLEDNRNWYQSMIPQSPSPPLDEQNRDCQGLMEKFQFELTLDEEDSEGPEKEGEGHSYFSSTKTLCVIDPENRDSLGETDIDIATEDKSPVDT
Sequence of Cytochrome P450 2D6 (Homo sapiens) (P10635 whole entry, looked up): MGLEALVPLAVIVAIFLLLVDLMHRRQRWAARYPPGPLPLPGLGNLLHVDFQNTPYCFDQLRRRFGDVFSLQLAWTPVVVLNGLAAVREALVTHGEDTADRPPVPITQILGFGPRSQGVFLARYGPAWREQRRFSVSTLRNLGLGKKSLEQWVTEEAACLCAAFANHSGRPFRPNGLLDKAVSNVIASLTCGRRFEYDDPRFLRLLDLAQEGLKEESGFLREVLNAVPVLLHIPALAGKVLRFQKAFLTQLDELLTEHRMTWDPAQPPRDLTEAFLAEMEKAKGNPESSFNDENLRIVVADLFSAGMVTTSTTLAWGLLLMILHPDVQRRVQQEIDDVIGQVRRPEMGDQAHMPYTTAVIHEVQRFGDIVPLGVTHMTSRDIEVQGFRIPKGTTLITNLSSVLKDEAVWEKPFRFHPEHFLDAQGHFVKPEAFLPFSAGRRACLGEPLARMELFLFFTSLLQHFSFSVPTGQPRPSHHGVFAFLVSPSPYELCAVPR

Compound: CS(=O)(=O)N1CCC2(CC1)CN(Cc1ccccc1)C2
- Potency [1]: > 11.4 µM (inactive)
- activity change, negative = inhibition [2]: -4.28% (inactive)
- activity change, negative = inhibition [3]: -8.71% (inactive)
- activity, negative = inhibition [4]: -7.57% (inactive)
- Potency [5]: > 46 µM (inactive)
- Potency [6]: inactive
- Potency [7]: inactive
- activity change, negative = inhibition [8]: 3.83% (inactive)
- max response [8, 12]: 6.73%
- max response [8, 13]: 15%
- outcome [9]: inactive

Compound: O=C(Nc1ccccc1)N1CC[C@@]2(CCCN(C(=O)c3csnn3)C2)C1
- Potency [1]: > 11.4 µM (inactive)
- activity change, negative = inhibition [2]: -13.6% (inactive)
- activity change, negative = inhibition [3]: 9.61% (inactive)
- activity, negative = inhibition [4]: 0.432% (inactive)
- Potency [5]: > 46 µM (inactive)
- Potency [6]: inactive
- Potency [7]: inactive
- activity change, negative = inhibition [8]: 6.56% (inactive)
- max response [8, 12]: -5.15%
- max response [8, 13]: 6.65%
- outcome [9]: inactive

Compound: Cc1noc(C)c1C(=O)N1CCC2(CC1)CCN(c1ncccn1)CC2
- Potency [1]: > 11.4 µM (inactive)
- activity change, negative = inhibition [2]: 16.2% (inactive)
- activity change, negative = inhibition [3]: 5.74% (inactive)
- activity, negative = inhibition [4]: 3.32% (inactive)
- Potency [5]: > 46 µM (inactive)
- Potency [6]: inactive
- Potency [7]: inactive
- activity change, negative = inhibition [8]: 5.54% (inactive)
- max response [8, 12]: 6.46%
- max response [8, 13]: 13.5%
- outcome [9]: inactive

Compound: COc1ccc(NC(=O)N2CCCC3(CCN(C(=O)c4ccncc4)CC3)C2)cc1
- Potency [1]: > 11.4 µM (inactive)
- activity change, negative = inhibition [2]: -8.03% (inactive)
- activity change, negative = inhibition [3]: -13.4% (inactive)
- activity, negative = inhibition [4]: -2.92% (inactive)
- Potency [5]: > 46 µM (inactive)
- Potency [6]: inactive
- Potency [7]: inactive
- activity change, negative = inhibition [8]: 4.52% (inactive)
- max response [8, 12]: 10.2%
- max response [8, 13]: 18.3%
- outcome [9]: inactive

Compound: COc1ccc(NC(=O)N2CC3(CCNCC3)C2)cc1
- Potency [1]: > 11.4 µM (inactive)
- activity change, negative = inhibition [2]: 7.88% (inactive)
- activity change, negative = inhibition [3]: 6.29% (inactive)
- activity, negative = inhibition [4]: -3.83% (inactive)
- Potency [5]: > 46 µM (inactive)
- Potency [6]: inactive
- Potency [7]: inactive
- activity change, negative = inhibition [8]: 5.62% (inactive)
- max response [8, 12]: 12.7%
- max response [8, 13]: 23%
- outcome [9]: inactive

Compound: CC(=O)N1CCC2(CC1)CN(C(=O)Nc1cccc(C#N)c1)C2
- Potency [1]: > 11.4 µM (inactive)
- activity change, negative = inhibition [2]: -2.26% (inactive)
- activity change, negative = inhibition [3]: 4.7% (inactive)
- activity, negative = inhibition [4]: 11.4% (inactive)
- Potency [5]: > 46 µM (inactive)
- Potency [6]: inactive
- Potency [7]: inactive
- activity change, negative = inhibition [8]: 2.51% (inactive)
- max response [8, 12]: -2.48%
- max response [8, 13]: 1.82%
- outcome [9]: inactive

Compound: COC(=O)N1CCC[C@@]2(CCN(C(=O)NC(C)C)C2)C1
- Potency [1]: > 11.4 µM (inactive)
- activity change, negative = inhibition [2]: -4.17% (inactive)
- activity change, negative = inhibition [3]: -22.1% (inactive)
- activity, negative = inhibition [4]: 8.06% (inactive)
- Potency [5]: > 46 µM (inactive)
- Potency [6]: inactive
- Potency [7]: inactive
- activity change, negative = inhibition [8]: 2.29% (inactive)
- max response [8, 12]: -6.98%
- max response [8, 13]: -3.79%
- outcome [9]: inactive

Compound: O=C(c1ccncc1)N1CCC2(CCCN(c3ccccc3)C2)CC1
- Potency [1]: > 11.4 µM (inactive)
- activity change, negative = inhibition [2]: -3.67% (inactive)
- activity change, negative = inhibition [3]: 3.61% (inactive)
- activity, negative = inhibition [4]: -3.54% (inactive)
- Potency [5]: > 46 µM (inactive)
- Potency [6]: inactive
- Potency [7]: inactive
- activity change, negative = inhibition [8]: 6.76% (inactive)
- max response [8, 12]: 7.52%
- max response [8, 13]: 17.5%
- outcome [9]: inactive

Compound: O=C(Nc1ccccc1)N1CC[C@@]2(CCCN(C(=O)c3cccc(F)c3)C2)C1
- Potency [1]: > 11.4 µM (inactive)
- activity change, negative = inhibition [2]: -10.5% (inactive)
- activity change, negative = inhibition [3]: -6.63% (inactive)
- activity, negative = inhibition [4]: 4.89% (inactive)
- Potency [5]: > 46 µM (inactive)
- Potency [6]: inactive
- Potency [7]: inactive
- Potency [10]: inactive
- activity change, negative = inhibition [8]: 5.88% (inactive)
- max response [8, 12]: 19.2%
- max response [8, 13]: 27.2%
- outcome [9]: inactive

Compound: O=C(c1csnn1)N1CCC[C@@]2(CCN(C(c3ccccc3)c3ccccc3)C2)C1
- Potency [1]: > 11.4 µM (inactive)
- activity change, negative = inhibition [2]: 8.26% (inactive)
- activity change, negative = inhibition [3]: 29.4% (inactive)
- activity, negative = inhibition [4]: 26.4% (inactive)
- Potency [5]: > 46 µM (inactive)
- Potency [6]: inactive
- Potency [7]: inactive
- activity change, negative = inhibition [8]: -19.7% (inactive)
- max response [8, 12]: -5.14%
- max response [8, 13]: -20.5%
- outcome [9]: inactive

Compound: COCC(=O)N1CCC2(CC1)CN(c1ccc(-c3ccccc3)cc1)C2
- Potency [1]: > 11.4 µM (inactive)
- activity change, negative = inhibition [2]: 2.14% (inactive)
- activity change, negative = inhibition [3]: 14.1% (inactive)
- activity, negative = inhibition [4]: -17.6% (inactive)
- Potency [5]: > 46 µM (inactive)
- Potency [6]: inactive
- Potency [7]: inactive
- activity change, negative = inhibition [8]: 2.72% (inactive)
- max response [8, 12]: -7.54%
- max response [8, 13]: -3.13%
- outcome [9]: inactive

Compound: Cn1cccc1C(=O)N1CCC2(CC1)CN(C(c1ccccc1)c1ccccc1)C2
- Potency [1]: > 11.4 µM (inactive)
- activity change, negative = inhibition [2]: 14.4% (inactive)
- activity change, negative = inhibition [3]: -18.7% (inactive)
- activity, negative = inhibition [4]: -4.09% (inactive)
- Potency [5]: > 46 µM (inactive)
- Potency [6]: inactive
- Potency [7]: inactive
- Potency [10]: 15.8 µM (active)
- Potency [11]: 3.16 µM (active)
- activity change, negative = inhibition [8]: -5.27% (inactive)
- max response [8, 12]: -6.77%
- max response [8, 13]: -9.88%
- outcome [9]: inactive

Compound: COCC(=O)N1CCC[C@@]2(CCN(C(=O)Nc3ccccc3)C2)C1
- Potency [1]: > 11.4 µM (inactive)
- activity change, negative = inhibition [2]: -5.16% (inactive)
- activity change, negative = inhibition [3]: 1.53% (inactive)
- activity, negative = inhibition [4]: -3% (inactive)
- Potency [5]: > 46 µM (inactive)
- Potency [6]: inactive
- Potency [7]: inactive
- activity change, negative = inhibition [8]: 5.08% (inactive)
- max response [8, 12]: 3.08%
- max response [8, 13]: 10.8%
- outcome [9]: inactive

Compound: CC(C)CN1CC[C@@]2(CCCN(C(=O)c3ccco3)C2)C1
- Potency [1]: > 11.4 µM (inactive)
- activity change, negative = inhibition [2]: -7.86% (inactive)
- activity change, negative = inhibition [3]: 7.22% (inactive)
- activity, negative = inhibition [4]: -2.85% (inactive)
- Potency [5]: > 46 µM (inactive)
- Potency [6]: inactive
- Potency [7]: inactive
- Potency [10]: inactive
- activity change, negative = inhibition [8]: 3.8% (inactive)
- max response [8, 12]: 3.5%
- max response [8, 13]: 8.53%
- outcome [9]: inactive
